High-throughput results as filed in PubChem BioAssay.
CD40 NFkB inh: inhibitors of CD40-induced NF-kB signaling, primary screen, BL2 cells, luciferase reporter, single point; CD40L-induced, 4 h; hit rate 0.94% among 83,000; inhibition, % at 10 µM;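 active means mean inhibition of at least 50% with a set share of replicates also reaching that level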;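 further: 0% = neutral control wells and 100% = IKK inhibitor VII at 50 µM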
Numbers without * were called inactive; [ ] = another dose, or the depositor's remark. The sample as a whole holds a higher share of hits than the screen did.

SMILES	CD40 NFkB inh
Cc1cccc(-c2ccc([C@H]3[C@@H](CO)N4CCCCN(S(=O)(=O)c5ccccc5F)C[C@@H]34)cc2)c1	-1.2[25 µM]
CN(Cc1ccccc1)C(=O)COC(=O)c1cncc(Br)c1	-3.7
CC1=CC(C)(C)N=C(Nc2nc(C)c3cc(C)cc(C)c3n2)N1	48.1*
N#C[C@@H]1[C@@H](c2ccc(C3=CCCC3)cc2)[C@H](CO)N1c1nc(-c2ccccc2)cs1	-8.6[25 µM]
NC(c1csc(Nc2cc(Oc3ccccc3)ncn2)n1)c1ccccc1Cl (stereo unspecified)	-14.9
C[C@H]1CN([C@@H](C)CO)C(=O)c2cccc(NS(=O)(=O)c3ccc(Cl)cc3)c2O[C@H]1CN(C)Cc1ccc(C(=O)Nc2ccccc2N)cc1	-42.6[25 µM]
COc1cccc(S(=O)(=O)N(C)C[C@@H]2OCc3ccccc3-c3c(n(C)c4ccccc34)C(=O)N([C@H](C)CO)C[C@@H]2C)c1	62.5*[25 µM]
O=C(COc1cccnc1[N+](=O)[O-])Nc1ncc(Cl)cc1Cl	-15.1
O=C(/C=C/c1ccccc1)c1ccccc1	-42.4
C[C@@H]1CN([C@H](C)CO)C(=O)c2cc(NS(=O)(=O)c3ccc(Cl)cc3)ccc2O[C@@H](C)CCCCO[C@H]1CN(C)Cc1ccc(Cl)c(Cl)c1	27.5
CC(=O)OC1C(=O)C2(C)C(O)CC3OCC3(OC(C)=O)C2C(OC(=O)c2ccccc2)C2(O)CC(OC(=O)C(O)C(NC(=O)c3ccccc3)c3ccccc3)C(C)=C1C2(C)C (stereo unspecified)	4.0[25 µM]
O=S(=O)(Nc1cccc2cccnc12)c1ccc(S(=O)(=O)N2CCCC2)cc1	76.0*
Cc1ccc(S(=O)(=O)N(C)C[C@H]2OCCCC[C@@H](C)Oc3ccc(NS(=O)(=O)c4ccccc4)cc3C(=O)N([C@H](C)CO)C[C@H]2C)cc1	11.2
Cc1cccc(-c2ccc([C@@H]3[C@@H](CO)N4CCCCN(S(=O)(=O)c5ccccc5F)C[C@H]34)cc2)c1	71.1*[25 µM]
O=C(c1cccc(F)c1)N1C[C@@H]2[C@H](c3ccccc31)[C@H](CO)N2C(=O)C1CCCC1	7.4
C[C@@H]1CN([C@H](C)CO)C(=O)c2c(c3ccccc3n2C)-c2ccccc2CO[C@H]1CN(C)Cc1ccccc1C(F)(F)F	45.1[25 µM]
Cc1ccc(S(=O)(=O)N(C)C[C@H]2OCCCC[C@@H](C)Oc3ccc(NS(=O)(=O)c4ccc(F)cc4)cc3C(=O)N([C@@H](C)CO)C[C@H]2C)cc1	15.2
C[C@H]1CC=CC[C@H](c2cccc(Cl)c2)NC(=O)[C@H](Cc2ccccc2)N(C)C(=O)c2ccccc2O1 (mixture of isomers)	18.9[25 µM]
Fc1ccccc1CNCCC(Cc1ccccc1)c1ccc2c(c1)OCO2 (stereo unspecified)	32.5*
Cc1cc(C(=O)COC(=O)c2ccc(Br)o2)c(C)n1C	-7.4
Nc1nc2c(F)cccc2s1	-0.1
CO[C@@H]1CN(C)C(=O)c2ccc(NS(C)(=O)=O)cc2OC[C@H](C)N(CC2CC2)C[C@@H]1C	-4.3[25 µM]
CN(C)Cc1csc(NC(=O)Nc2cccc(Cl)c2)n1	-12.8
O=C(c1cc(-c2cccs2)on1)N1CCc2ccccc2C1	-18.4
CC(=O)OCC=C1CCC2C3CCC4=CC(=O)CCC4(C)C3C(O)CC12C (stereo unspecified)	6.9
SMILES	CD40 NFkB inh
Cc1sc2ncnc(SCC#N)c2c1C	5.7
C[C@@H]1CN([C@@H](C)CO)C(=O)Cc2cc(NC(=O)Cn3cnnn3)ccc2O[C@H]1CN(C)Cc1ccc(Oc2ccccc2)cc1	-1.7[25 µM]
CC(=O)N/C(N)=N/c1nc(=O)c2ccccc2s1	-97.3
O=C(C1CCCC1)N1CC[C@@H]2[C@H](CO)Nc3ccc(C#Cc4ccc(F)cc4)cc3[C@@H]21	-5.9
C/C=C/c1ccc([C@@H]2[C@@H](CN(C(=O)COC)C(C)C)N(C(C)=O)[C@H]2CO)cc1	9.1[25 µM]
N#C[C@@H]1[C@H](c2ccccc2-c2cccc(F)c2)[C@H](CO)N1C(=O)C1CC1	3.9[25 µM]
Cn1cnc([N+](=O)[O-])c1Oc1cccc2ccccc12	28.6
CCc1ccc2oc(-c3ccc(OC)cc3)cc(=Nc3c(C)n(C)n(-c4ccccc4)c3=O)c2c1	50.0*
COCCn1c(C)cc(C(=O)COC(=O)c2ccc(-n3nc(C)cc3C)cc2)c1C	8.3
Cc1cc(-c2nc3ccccc3s2)ccc1N	55.9*
Cc1nonc1C(=O)N/N=C/c1ccc([N+](=O)[O-])o1	-5.6
COc1ccc(NC(=O)Nc2ccc3c(c2)C(=O)N([C@H](C)CO)C[C@@H](C)[C@H](CN(C)Cc2ccc(C(F)(F)F)cc2)OCCCC[C@H](C)O3)cc1	0.7
COc1ccc(S(=O)(=O)N2CC3(CN(C(=O)c4cccnc4)[C@@H](CO)c4c3c3ccc(OC)cc3n4C)C2)cc1	3.7[25 µM]
COc1ccc(/C=C\c2nc(=O)c3ccccc3o2)cc1	46.2*
C[C@@H]1CN([C@H](C)CO)C(=O)CCCn2nncc2CO[C@H]1CN(C)S(=O)(=O)c1ccccc1C#N	3.7[25 µM]
C[C@H](C(=O)N(C)C[C@@H]1OCc2ccccc2-c2c(n(C)c3ccccc23)C(=O)N([C@H](C)CO)C[C@@H]1C)c1ccccc1	-11.0
OC[C@@H]1[C@H](c2ccc(C3=CCCCC3)cc2)[C@@H](CNC2CCCC2)N1CC1CC1	-1.1
CN(C)CC(=O)N1[C@@H]2Cn3c(ccc(C4=CCCC4)c3=O)[C@H]1[C@@H](C(=O)NCC1CC1)[C@@H]2CO	5.7
COc1cc(NC(=O)c2ccc(-c3c(C)noc3C)c3ccoc23)cc(OC)c1OC	1.8
Cc1cc(=O)oc2cc(OC(C)C(=O)N3CCOCC3)c(Cl)cc12 (stereo unspecified)	0.7
CC(C)CN(C(=O)COC(=O)c1cnc(Cl)c(Cl)c1)c1c(N)n(Cc2ccccc2)c(=O)[nH]c1=O	41.5
